# PubChem BioAssay
# A number with no mark means an inactive call. Some of the results follow. Calls of active or inactive are those of the source.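 How the source made its calls, unless noted: active means inhibition above the hit cutoff computed for the primary STAT3 screen (cut at about 44% in these data); inactive means the rest.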
# What was measured:
# [1] = STAT3 reporter inhibitors, retest of hits, confirmation, U3A cells, luciferase, luminescence (AID 1265); settings: IL-6 STAT3 luciferase reporter, at 5.7 µM, hits give high values, cell line lacks STAT1;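 further: 0% = IL-6 plus DMSO and 100% = IL-6 plus nifuroxazide control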
# [2] = NF-kB reporter inhibitors in human cells, confirmation, counter-screen for STAT3 inhibitor project, cell-based, HEK293T, luciferase, TNF-alpha stimulus (AID 1308;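 active means inhibition above the mean of solvent-only control wells plus 3 SD, cutoff set per campaign, cut at about 13% in these data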;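 further: 0% = TNF-alpha with DMSO and 100% = TNF-alpha with MG high control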); settings: TNF-alpha induced, at 5.7 µM, hits give high values
# [3] = STAT1 reporter inhibitors, IFN-gamma induced, confirmation, counter-screen for STAT3 inhibitor project, cell-based, NIH 3T3, luciferase luminescence (AID 1317;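 active means inhibition above the mean plus 3 SD of solvent-only control wells, limit set per screening run, cut at about 16% in these data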;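 further: 0% = DMSO with IFN-gamma and 100% = nifuroxazide control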); settings: NIH 3T3 STAT1-luciferase reporter, at 5.7 µM, hits give high values
# [4] = molecular target: Neuropeptide Y receptor type 2 (Homo sapiens) (UniProt P49146); assay: NPY-Y2 potentiators or agonists, confirmation, cell-based (AID 1539; in the data active means activation above about 33%); settings: cell-based NPY-Y2 potentiator/agonist assay; at 3.6 µM; hits give high values
# Neuropeptide Y receptor type 2 (Homo sapiens), sequence (P49146 whole entry, looked up): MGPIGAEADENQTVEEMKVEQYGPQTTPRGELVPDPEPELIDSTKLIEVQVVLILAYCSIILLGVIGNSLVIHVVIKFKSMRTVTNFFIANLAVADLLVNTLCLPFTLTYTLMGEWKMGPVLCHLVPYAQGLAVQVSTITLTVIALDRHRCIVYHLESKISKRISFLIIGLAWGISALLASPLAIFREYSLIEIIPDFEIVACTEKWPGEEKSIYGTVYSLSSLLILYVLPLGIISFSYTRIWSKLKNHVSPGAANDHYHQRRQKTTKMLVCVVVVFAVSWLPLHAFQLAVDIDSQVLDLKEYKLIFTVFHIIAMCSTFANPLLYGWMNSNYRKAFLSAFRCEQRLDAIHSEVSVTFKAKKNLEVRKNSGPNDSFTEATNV
# [5] = molecular target: Neuropeptide Y receptor type 1 (Homo sapiens) (UniProt P25929); assay: NPY-Y1 potentiators or agonists, counter-screen for NPY-Y2 potentiator project, cell-based, fluorescence (AID 1651; in the data active means activation above about 45%;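 further: cells stimulated with submaximal NPY then isoproterenol with phosphodiesterase inhibitor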); settings: Y1 HEK293-CNG cells, membrane potential fluorescence; at 3.6 µM; hits give high values
# Neuropeptide Y receptor type 1 (Homo sapiens), sequence (P25929 whole entry, looked up): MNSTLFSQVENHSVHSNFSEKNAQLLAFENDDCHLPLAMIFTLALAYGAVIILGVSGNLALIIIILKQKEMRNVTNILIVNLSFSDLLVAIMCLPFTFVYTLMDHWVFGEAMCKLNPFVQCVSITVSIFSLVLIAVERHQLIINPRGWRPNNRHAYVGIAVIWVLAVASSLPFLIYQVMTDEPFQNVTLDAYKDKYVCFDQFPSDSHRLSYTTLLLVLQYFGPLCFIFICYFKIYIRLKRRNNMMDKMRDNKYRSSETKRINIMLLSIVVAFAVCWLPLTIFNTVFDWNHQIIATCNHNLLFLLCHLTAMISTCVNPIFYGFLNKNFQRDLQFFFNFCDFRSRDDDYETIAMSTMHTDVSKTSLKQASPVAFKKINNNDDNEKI
# [6] = molecular target: Neuropeptide Y receptor type 1 (Homo sapiens) (UniProt P25929); assay: NPY-Y1 direct agonists, selectivity assay for NPY-Y2 potentiator project, cell-based, fluorescence (AID 1702;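 active means activation above the mean of DMSO-only control wells plus 3 SD, cut at about 18% in these data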;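 further: cells stimulated with 1 µM isoproterenol plus the PDE inhibitor Ro 20-1724; 0% = isoproterenol with DMSO and no NPY and 100% = 40 nM NPY; Y1 agonists lower the membrane potential dye signal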); settings: HEK293 Y1-CNGC, membrane potential fluorescence, agonism; at 3.6 µM; hits give high values
# [7] = CNGC cAMP sensor activity inhibitors, counter-screen for NPY-Y2 potentiator project, cell-based, HEK293-CNG parental, membrane potential fluorescence (AID 1703;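 active means inhibition above the control-well mean plus 3 SD of those wells, cut at about 22% in these data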;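 further: 0% = DMSO with isoproterenol and 100% = DMSO without isoproterenol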); settings: isoproterenol cAMP, at 3.6 µM, hits give high values
# [8] = molecular target: Neuropeptide Y receptor type 2 (Homo sapiens) (UniProt P49146); assay: NPY-Y2 direct agonists, counter-screen for NPY-Y2 potentiator project, cell-based, fluorescence (AID 1710;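 active means activation above the mean of solvent-only control wells plus 3 SD, cut at about 10% in these data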;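 further: cells stimulated by isoproterenol with no NPY added so direct agonism is tested; 0% = DMSO with isoproterenol alone and 100% = NPY at EC100 plus isoproterenol; agonism lowers probe fluorescence through less cAMP and CNG channel opening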); settings: HEK293 Y2/CNGC cells, membrane potential fluorescence, agonist mode; at 3.6 µM; hits give high values
# [9] = KLF5 expression inhibitors, confirmation, DLD-1 cells, luminescence (AID 1834;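 active means inhibition above a set limit taken from the earlier primary screen, cut at about 63% in these data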;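 further: 0% = DMSO wells and 100% = LY294002 at 200 µM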); settings: DLD-1 KLF5 promoter firefly luciferase reporter, at 4 µM, hits give high values
# [10] = cytotoxicity in rat IEC-6 cells, cytotoxicity control for KLF5 inhibitor project, cell-based, luminescence, triplicate (AID 1905; in the data active means inhibition above about 23%;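 further: cells exposed to compounds for 48 hours before viability read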); settings: IEC-6 rat intestinal cells, viability luminescence; at 4 µM; hits give high values
# [11] = test system: Fam108b (Abhd17b) serine hydrolase [Mus musculus]; assay: mouse Fam108b serine hydrolase inhibitors, confirmation, counter-screen for RBBP9 inhibitor project, biochemical, fluorescence polarization, triplicate (AID 1978;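 active means inhibition above a limit from the primary screen, the mean over all compounds plus 3 SD, cut at about 19% in these data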;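 further: 0% = median of active Fam108b wells and 100% = catalytically dead S170A mutant; inhibitors free the probe so polarization falls as inhibition rises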); settings: recombinant Fam108b, FP-Rh probe fluorescence polarization; at 9.51 µM; hits give high values
# [12] = molecular target: Protein phosphatase methylesterase 1 (Homo sapiens) (UniProt Q9Y570); assay: PME-1 inhibitor activity retest, confirmation, biochemical, fluorescence polarization, FP-Rh probe, triplicate (AID 2171;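 active means inhibition above the hit cutoff set in the earlier primary screen, cut at about 27% in these data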;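 further: 0% = enzyme with DMSO and 100% = wells lacking PME-1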); settings: recombinant PME-1, FP-Rh probe fluorescence polarization; at 5.9 µM; hits give high values
# Protein phosphatase methylesterase 1 (Homo sapiens), sequence (Q9Y570 whole entry, looked up): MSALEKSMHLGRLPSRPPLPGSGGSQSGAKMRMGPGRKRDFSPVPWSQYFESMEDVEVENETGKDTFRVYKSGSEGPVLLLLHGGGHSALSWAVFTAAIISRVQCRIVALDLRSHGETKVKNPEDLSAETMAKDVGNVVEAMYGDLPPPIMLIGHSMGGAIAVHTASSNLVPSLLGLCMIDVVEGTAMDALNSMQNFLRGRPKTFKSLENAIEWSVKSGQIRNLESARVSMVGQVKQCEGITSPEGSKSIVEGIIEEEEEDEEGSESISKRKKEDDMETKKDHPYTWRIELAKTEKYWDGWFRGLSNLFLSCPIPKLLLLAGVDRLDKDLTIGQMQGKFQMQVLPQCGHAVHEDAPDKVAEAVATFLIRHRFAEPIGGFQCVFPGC
# [13] = molecular target: Photoreceptor-specific nuclear receptor (Homo sapiens) (UniProt Q9Y5X4); assay: NR2E3 agonist confirmation in cells, cell-based, luminescence, CHO-S two-hybrid (AID 624378;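 active means average inhibition above a cutoff equal to the mean inhibition of all tested compounds plus one SD, cut at about 70% in these data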;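 further: 0% = DMSO in NR2E3 cells and 100% = DMSO in cells lacking NR2E3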); settings: CHO-S mammalian two-hybrid NR2E3-NCOR, luciferase luminescence; at 3.98 µM; hits give high values
# Photoreceptor-specific nuclear receptor (Homo sapiens), sequence (Q9Y5X4 whole entry, looked up): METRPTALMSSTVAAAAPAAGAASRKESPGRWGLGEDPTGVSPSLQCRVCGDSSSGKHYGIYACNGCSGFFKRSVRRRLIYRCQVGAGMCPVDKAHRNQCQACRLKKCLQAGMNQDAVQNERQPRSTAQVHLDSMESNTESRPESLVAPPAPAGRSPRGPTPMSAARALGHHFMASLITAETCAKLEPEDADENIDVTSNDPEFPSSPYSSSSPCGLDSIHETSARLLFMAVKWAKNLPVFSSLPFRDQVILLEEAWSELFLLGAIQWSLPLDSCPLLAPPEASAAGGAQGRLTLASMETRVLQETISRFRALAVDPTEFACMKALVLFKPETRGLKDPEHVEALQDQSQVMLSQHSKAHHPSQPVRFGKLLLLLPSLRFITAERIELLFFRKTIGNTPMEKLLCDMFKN
# [14] = growth loss of phage-infected RecBCD+ E. coli, confirmation, RecBCD inhibitor project, absorbance, E. coli V66, T4 gene 2 phage (AID 651982;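 active means mean inhibition over triplicates exceeding the hit threshold derived in the original primary screen, cut at about 11% in these data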); settings: E. coli V66 + T4 2- phage, growth OD; at 11.9 µM; hits give high values
# [15] = E. coli viability inhibition, counter-screen for RecBCD inhibitor project, absorbance, high throughput (AID 651983; in the data active means inhibition above about 20%;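 further: E. coli strain V66 grown with compound alone and no phage infection; 0% = bacteria with DMSO vehicle only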); settings: absorbance (OD) growth, at 11.9 µM, hits give high values
# [16] = growth loss of phage-infected AddAB-carrying E. coli, confirmation, counter-screen for RecBCD inhibitor project, absorbance, E. coli V3065, T4 phage (AID 651984;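 active means mean inhibition above the solvent-only control wells' mean plus 3 SD, cut at about 22% in these data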;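 further: higher means less bacterial growth from phage killing when AddAB is blocked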); settings: E. coli expressing H. pylori AddAB + T4 phage, OD growth; at 11.9 µM; hits give high values; gene 2 mutant T4, recBCD-deleted host
# [17] = molecular target: Insulin-degrading enzyme (Homo sapiens) (UniProt P14735); assay: human IDE inhibitors in live cells, confirmation, fluorescence polarization, HEK cells, FAbetaB substrate (AID 435028;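 active means mean inhibition across triplicate wells above the cutoff set by the earlier primary insulin-degrading enzyme screen, cut at about 16% in these data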;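 further: 0% = DMSO wells and 100% = 60 µM reference IDE inhibitor Ii1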); settings: FAbetaB cleavage, at 5.59 µM, hits give high values
# Insulin-degrading enzyme (Homo sapiens), sequence (P14735 whole entry, looked up): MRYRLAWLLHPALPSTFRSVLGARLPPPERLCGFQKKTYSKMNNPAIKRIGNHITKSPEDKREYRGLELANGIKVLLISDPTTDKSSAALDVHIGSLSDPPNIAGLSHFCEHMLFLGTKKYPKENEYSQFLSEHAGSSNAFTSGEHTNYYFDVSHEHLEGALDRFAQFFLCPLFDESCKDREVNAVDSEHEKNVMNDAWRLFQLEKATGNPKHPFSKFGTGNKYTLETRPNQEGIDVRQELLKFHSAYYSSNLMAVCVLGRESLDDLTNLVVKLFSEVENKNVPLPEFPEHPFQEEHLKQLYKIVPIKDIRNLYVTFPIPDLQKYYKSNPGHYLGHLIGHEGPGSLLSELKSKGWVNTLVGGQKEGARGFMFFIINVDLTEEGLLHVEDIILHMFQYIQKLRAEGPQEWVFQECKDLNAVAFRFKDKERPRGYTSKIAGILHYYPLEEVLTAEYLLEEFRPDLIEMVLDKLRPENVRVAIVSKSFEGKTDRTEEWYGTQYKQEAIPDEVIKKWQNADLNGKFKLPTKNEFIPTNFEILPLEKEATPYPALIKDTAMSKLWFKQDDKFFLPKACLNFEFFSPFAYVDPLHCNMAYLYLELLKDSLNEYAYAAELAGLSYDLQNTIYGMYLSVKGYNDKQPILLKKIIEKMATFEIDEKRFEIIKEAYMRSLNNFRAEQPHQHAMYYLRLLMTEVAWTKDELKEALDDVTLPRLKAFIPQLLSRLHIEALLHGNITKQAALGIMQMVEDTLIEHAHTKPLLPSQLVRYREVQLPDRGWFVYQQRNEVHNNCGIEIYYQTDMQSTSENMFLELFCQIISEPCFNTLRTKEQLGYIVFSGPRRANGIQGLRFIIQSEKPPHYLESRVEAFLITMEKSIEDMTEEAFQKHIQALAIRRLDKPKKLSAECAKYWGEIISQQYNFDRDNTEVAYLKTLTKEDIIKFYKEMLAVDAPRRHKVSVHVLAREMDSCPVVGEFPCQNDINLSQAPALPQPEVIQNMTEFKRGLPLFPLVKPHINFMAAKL
# [18] = cytotoxicity in HEK cells, cytotoxicity control for IDE inhibitor project, cell-based, luminescence (AID 449730; in the data active means inhibition above about 22%;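 further: 0% = vehicle wells and 100% = reference cytotoxic drug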); settings: HEK293 cytotoxicity, ATP luminescence; at 5.59 µM; hits give high values
# [19] = GAL4-VP16 reporter modulators, confirmation, counter-screen for NR2E3 agonist project, cell-based, luminescence, CHO-S, high throughput (AID 624379;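 active means mean inhibition above a cutoff equal to the average over all tested compounds plus one standard deviation, cut at about 70% in these data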;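 further: luciferase from a UAS reporter driven by GAL4-VP16 transactivation; 0% = DMSO with VP16-transfected cells and 100% = DMSO with cells lacking VP16; higher means less reporter light so more repression of VP16 activity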); settings: CHO-S GAL4-VP16 luciferase reporter, at 3.98 µM, hits give high values
# [20] = Gal4-VP16 luciferase reporter inhibitors, counter-screen for COUP-TFII antagonist project, cell-based, luminescence, HEK293 (AID 687007; in the data active means inhibition above about 13%); settings: at 8.5 µM, hits give high values
# [21] = molecular target: COUP transcription factor 2 (Homo sapiens) (UniProt P24468); assay: NR2F2 transcriptional activity inhibitors, confirmation, cell-based, luciferase reporter, HEK293, triplicate (AID 687008;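 active means mean inhibition over three repeats above a set limit taken from the earlier primary screen, cut at about 38% in these data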;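 further: 100% = cells given the luciferase reporter alone without the COUP-TF2 vector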); settings: HEK293 NGFI-A luciferase reporter, luminescence; at 8.5 µM; hits give high values
# COUP transcription factor 2 (Homo sapiens), sequence (P24468 whole entry, looked up): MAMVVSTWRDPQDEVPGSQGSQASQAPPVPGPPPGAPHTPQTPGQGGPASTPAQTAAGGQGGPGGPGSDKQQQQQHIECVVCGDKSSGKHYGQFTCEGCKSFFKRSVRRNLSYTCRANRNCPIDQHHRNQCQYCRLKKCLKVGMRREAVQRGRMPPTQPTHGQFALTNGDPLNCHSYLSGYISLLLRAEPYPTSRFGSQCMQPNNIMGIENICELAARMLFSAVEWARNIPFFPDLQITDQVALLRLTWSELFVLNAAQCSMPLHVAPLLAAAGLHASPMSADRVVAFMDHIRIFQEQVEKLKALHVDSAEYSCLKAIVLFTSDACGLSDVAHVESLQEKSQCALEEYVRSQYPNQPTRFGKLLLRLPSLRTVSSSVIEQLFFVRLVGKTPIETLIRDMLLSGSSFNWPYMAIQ
# [22] = STAT1 signaling activators, confirmation, cell-based, HTS, luciferase reporter (AID 1262;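 active means activation above a set limit carried over from the earlier primary STAT1 screen, cut at about 140% in these data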;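 further: simple ratio to median IFN-gamma plus DMSO wells so 0% means no light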); settings: NIH 3T3 STAT1-luciferase reporter, IFN-gamma potentiation, luminescence; at 5.7 µM; hits give high values; 100% = IFN-gamma EC80 alone, no compound
# [23] = NF-kB reporter activators, TNF-alpha stimulated, counter-screen for STAT1 activator project, cell-based, HEK293T, luciferase luminescence (AID 1306;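 active means activation above the mean of solvent-only control wells plus 3 SD, set per campaign, cut at about 130% in these data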;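 further: TNF-alpha given at a submaximal dose yielding about 80% of full reporter signal; values are well signal over median control so 100% means no change and 0% no light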); settings: at 5.7 µM, hits give high values, 100% = TNF-alpha with vehicle only
# [24] = molecular target: Signal transducer and activator of transcription 3 (Homo sapiens) (UniProt P40763); assay: STAT3 reporter activation by STAT1 hits, confirmation, counter-screen for STAT1 activator project, U3A cells, luciferase, luminescence (AID 1316;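 active means activation above the solvent-only control well mean plus 3 SD, set per plate batch, cut at about 110% in these data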;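 further: 0% = no luminescence and 100% = median IL-6 plus DMSO wells; higher means more STAT3 reporter activation so hits are non-selective activators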); settings: IL-6, luminescence, at 5.7 µM, hits give high values, 100 = IL-6 alone, no compound effect, cells lack STAT1
# [25] = test system: DAF-12 nuclear receptor (Heterodera glycines), GAL4-LBD fusion; assay: H. glycines DAF-12 receptor agonists, confirmation, cell-based, luminescence, HEK293, GAL4-LBD fusion (AID 743050;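 active means mean activation over triplicate wells above the hit cutoff derived from the earlier primary screen, cut at about 11% in these data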;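 further: 0% = DMSO low control and 100% = 2 mM sodium butyrate high control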); settings: HEK293 GAL4-hgDAF12 luciferase reporter, agonist mode; at 6.8 µM; hits give high values; percent of butyrate response
# [26] = molecular target: Oxysterols receptor LXR-beta (Homo sapiens) (UniProt P55055); assay: LXR agonists, Gal4 luciferase reporter, confirmation, counter-screen for hgDAF-12 agonist project, cell-based, luminescence, HEK293, H. glycines campaign (AID 743051;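 active means mean activation of the triplicate above a set limit carried over from the primary screen, none filed active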); settings: 24 h, at 6.8 µM, hits give high values
# Oxysterols receptor LXR-beta (Homo sapiens), sequence (P55055 whole entry, looked up, the tested form may be a part): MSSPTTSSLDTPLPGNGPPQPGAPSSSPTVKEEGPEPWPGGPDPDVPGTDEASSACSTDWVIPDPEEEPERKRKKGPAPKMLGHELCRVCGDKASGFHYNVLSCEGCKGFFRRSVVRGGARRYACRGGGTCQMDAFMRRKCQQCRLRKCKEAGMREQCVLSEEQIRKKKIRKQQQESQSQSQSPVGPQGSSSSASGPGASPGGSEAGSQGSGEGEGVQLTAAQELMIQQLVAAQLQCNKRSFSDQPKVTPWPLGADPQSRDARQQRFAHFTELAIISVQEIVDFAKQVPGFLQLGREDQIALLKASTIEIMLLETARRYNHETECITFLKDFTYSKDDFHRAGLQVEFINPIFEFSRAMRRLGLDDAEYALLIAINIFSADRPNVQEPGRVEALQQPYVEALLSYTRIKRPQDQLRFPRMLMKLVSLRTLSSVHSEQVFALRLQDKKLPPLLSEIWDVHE
# [27] = test system: transactivating tegument protein VP16 (Human herpesvirus 1); assay: VP16 transactivation reporter inhibitors, counter-screen for SRC2 inhibitor project, cell-based, luminescence, single concentration (AID 652007; in the data active means inhibition above about 36%); settings: cell-based VP16 transactivation luciferase reporter, at 8.9 µM, hits give high values
# [28] = molecular target: Nuclear receptor coactivator 2 (Homo sapiens) (UniProt Q15596); assay: SRC2 coactivator transcriptional activity inhibitors, confirmation, cell-based, luminescence, HEK293, triplicate (AID 652008;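 active means mean inhibition above 46.5%, the solvent-only control mean plus 3 SD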;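 further: 0% = DMSO-treated cells and 100% = Gossypol at 36 µM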); settings: HEK293 GAL4-SRC2 luciferase reporter, at 8.9 µM, hits give high values
# Nuclear receptor coactivator 2 (Homo sapiens), sequence (Q15596 whole entry, looked up, the tested form may be a part): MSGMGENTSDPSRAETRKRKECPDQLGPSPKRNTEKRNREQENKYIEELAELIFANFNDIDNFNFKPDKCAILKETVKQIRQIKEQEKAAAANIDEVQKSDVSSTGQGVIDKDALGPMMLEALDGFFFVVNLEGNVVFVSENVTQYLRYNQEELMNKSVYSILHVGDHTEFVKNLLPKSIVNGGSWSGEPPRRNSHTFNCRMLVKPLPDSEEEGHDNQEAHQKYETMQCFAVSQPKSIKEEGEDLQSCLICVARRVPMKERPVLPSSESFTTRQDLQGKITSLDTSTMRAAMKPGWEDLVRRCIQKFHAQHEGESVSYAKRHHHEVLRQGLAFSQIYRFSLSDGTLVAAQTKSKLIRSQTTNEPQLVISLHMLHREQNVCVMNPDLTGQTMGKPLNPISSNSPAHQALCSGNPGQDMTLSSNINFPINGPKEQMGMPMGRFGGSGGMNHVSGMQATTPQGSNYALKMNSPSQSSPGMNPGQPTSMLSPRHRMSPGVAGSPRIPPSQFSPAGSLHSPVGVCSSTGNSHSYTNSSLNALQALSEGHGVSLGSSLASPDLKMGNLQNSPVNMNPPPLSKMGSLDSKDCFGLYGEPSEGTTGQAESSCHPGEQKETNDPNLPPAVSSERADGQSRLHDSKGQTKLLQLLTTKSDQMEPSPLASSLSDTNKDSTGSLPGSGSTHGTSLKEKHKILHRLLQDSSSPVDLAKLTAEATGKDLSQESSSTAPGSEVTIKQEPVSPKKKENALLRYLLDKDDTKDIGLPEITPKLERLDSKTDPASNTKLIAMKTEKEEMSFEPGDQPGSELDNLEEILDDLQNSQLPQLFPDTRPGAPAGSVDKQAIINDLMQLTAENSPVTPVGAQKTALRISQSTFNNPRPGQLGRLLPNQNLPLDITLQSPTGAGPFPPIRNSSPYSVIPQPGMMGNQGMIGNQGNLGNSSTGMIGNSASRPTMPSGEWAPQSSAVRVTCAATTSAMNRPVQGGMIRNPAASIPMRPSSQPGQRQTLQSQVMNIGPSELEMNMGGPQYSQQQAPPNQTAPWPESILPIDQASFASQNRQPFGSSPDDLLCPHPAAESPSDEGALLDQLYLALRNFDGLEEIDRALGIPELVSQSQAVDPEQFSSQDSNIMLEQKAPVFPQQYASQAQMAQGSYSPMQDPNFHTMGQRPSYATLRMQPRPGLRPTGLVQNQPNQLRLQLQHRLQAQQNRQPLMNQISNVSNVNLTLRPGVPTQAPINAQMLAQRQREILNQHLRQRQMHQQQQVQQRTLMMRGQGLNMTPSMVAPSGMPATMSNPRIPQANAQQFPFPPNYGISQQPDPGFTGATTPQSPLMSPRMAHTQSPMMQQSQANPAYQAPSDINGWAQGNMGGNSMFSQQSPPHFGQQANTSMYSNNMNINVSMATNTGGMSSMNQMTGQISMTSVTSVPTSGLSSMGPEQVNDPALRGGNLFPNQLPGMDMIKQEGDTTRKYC
smiles,measurement,setting,value
Oc1c(Cl)cc(Cl)c(Cl)c1Cc1c(O)c(Cl)cc(Cl)c1Cl,inhibition,[1],46.3% (active)
same,inhibition,[2],20.9% (active)
same,inhibition,[3],41% (active)
same,activation,[4],24.1%
same,activation,[5],3.71%
same,activation,[6],14.9%
same,inhibition,[7],15.6%
same,activation,[8],24.1% (active)
same,inhibition,[9],88% (active)
same,inhibition,[10],31.1% (active)
same,inhibition,[11],47.1% (active)
same,inhibition,[12],10.2%
same,inhibition,[13],98.9% (active)
same,inhibition,[14],11.6% (active)
same,inhibition,[15],11.5%
same,inhibition,[16],2.09%
CC(C)OCCCNc1ncnc2c1[nH]c1ccc(F)cc12,inhibition,[1],78.6% (active)
same,inhibition,[2],33.4% (active)
same,inhibition,[3],31.1% (active)
same,inhibition,[17],17.2% (active)
same,inhibition,[18],75.2% (active)
same,inhibition,[13],96.7% (active)
same,inhibition,[19],81.3% (active)
same,inhibition,[20],-32.6%
same,inhibition,[21],63.3% (active)
Cc1ccc(-c2cn3cc([N+](=O)[O-])ccc3n2)cc1,inhibition,[1],60.3% (active)
same,inhibition,[2],-3.2%
same,inhibition,[3],-77%
O=c1c2c(nc3n1CCCCC3)sc1c(O)cccc12,inhibition,[1],45.2% (active)
same,inhibition,[2],-0.37%
same,inhibition,[3],3.33%
OCCn1c(-c2ccccc2)csc1=Nc1ccccc1,inhibition,[1],14%
same,inhibition,[2],-12%
same,inhibition,[3],-20.1%
COc1ccc(NS(=O)(=O)c2ccc(NC(C)=O)cc2)cc1OC,inhibition,[1],26.4%
same,inhibition,[2],5.93%
same,inhibition,[3],17.1% (active)
Cc1ccc(-n2ncc3c(N4CCN(c5ccc(F)cc5)CC4)ncnc32)c(C)c1,inhibition,[1],46.6% (active)
same,inhibition,[2],22.4% (active)
same,inhibition,[3],14.9%
COc1ccc(C2Nc3ccccc3C(=O)N2c2ccc(Cl)cc2)cc1Cn1cc([N+](=O)[O-])cn1 (stereo not given),activation (% of control),[22],151% (active)
same,activation (% of control),[23],112%
same,activation (% of control),[24],120% (active)
same,activation,[25],10.6% (active)
same,activation,[26],0.5%
Cc1cc(NC(=O)c2cc(-c3cccs3)on2)nn1Cc1ccc(Cl)cc1,inhibition,[1],46.6% (active)
same,inhibition,[2],8.43%
same,inhibition,[3],0.57%
CN(C)S(=O)(=O)c1ccc(NC(=O)COC(=O)c2n[nH]c3ccccc23)cc1,inhibition,[1],38.2%
same,inhibition,[2],1.2%
same,inhibition,[3],8.4%
same,activation,[4],-2.42%
same,activation,[5],-36%
same,activation,[6],-29.4%
same,inhibition,[7],-6.29%
same,activation,[8],4.88%
same,inhibition,[27],-4.93%
same,inhibition,[28],16%
Cc1ccc(-c2cc(C(=O)N/N=C/C=C/c3ccco3)c3ccccc3n2)cc1C,inhibition,[1],-39.2%
same,inhibition,[2],12.6%
same,inhibition,[3],-40.9%
NC(=O)Cc1ccc2sc(-c3ccccc3)nc2c1,activation (% of control),[22],203% (active)
same,activation (% of control),[23],126%
same,activation (% of control),[24],108%
same,activation,[25],17.4% (active)
same,activation,[26],0.66%
COc1cccc(/C=C/c2ccc3ccccc3n2)c1OC(C)=O,inhibition,[1],25.2%
same,inhibition,[2],32.1% (active)
same,inhibition,[3],-9.23%
CCN(CC)c1ccc(/C=N/Nc2nc(C)cc(=O)[nH]2)cc1,inhibition,[1],37.2%
same,inhibition,[2],-2%
same,inhibition,[3],-4.6%
CCCCCc1ccc(-c2ccc(C(=O)O)cc2)nc1,inhibition,[1],22.4%
same,inhibition,[2],-6.17%
same,inhibition,[3],-71.4%
CC(C)C[C@@H](N)c1nnc(SCC(=O)c2ccc(Cl)cc2)o1,inhibition,[1],36.7%
same,inhibition,[2],10.9%
same,inhibition,[3],9.47%
O=C(Nc1ccc(NC(=O)c2cccs2)cn1)c1ccco1,inhibition,[1],20.3%
same,inhibition,[2],-29.5%
same,inhibition,[3],-92.3%
COc1cc(/C=N/O)ccc1OCc1ccc([N+](=O)[O-])cc1,activation (% of control),[22],234% (active)
same,activation (% of control),[23],131%
same,activation (% of control),[24],123% (active)
same,activation,[25],15.5% (active)
same,activation,[26],0.71%
COc1ccc(-c2csc(-c3cccs3)n2)cc1OC,activation (% of control),[22],179% (active)
same,activation (% of control),[23],136% (active)
same,activation (% of control),[24],114% (active)
same,activation,[25],9.44%
same,activation,[26],0.79%
CC(=O)c1sc(N/N=C/c2ccc(C(C)C)cc2)nc1C,activation (% of control),[22],187% (active)
same,activation (% of control),[23],133% (active)
same,activation (% of control),[24],110%
same,activation,[25],11.8% (active)
same,activation,[26],0.5%
CCOc1cccc(/C=C/c2ccc3ccccc3n2)c1OC(C)=O,inhibition,[1],-2.03%
same,inhibition,[2],-34.1%
same,inhibition,[3],-15.3%
Cc1ccc2nc(-c3ccc(NC(=O)c4cccnc4)cc3)oc2c1,inhibition,[1],31.7%
same,inhibition,[2],-25.2%
same,inhibition,[3],-38.3%
Cc1ccc2nc(-c3ccc(NC(=O)CN(C)S(=O)(=O)c4ccccc4)cc3)sc2c1,inhibition,[1],20.1%
same,inhibition,[2],-18.5%
same,inhibition,[3],-90.5%
